Source: PubChem BioAssay (EPA / NIEHS)
Values joined by “and” are separate entries in the source; they are usually repeats but may differ in a detail not shown here. Identical values can stand only once. Some compounds were tested as several samples or in several runs, with calls that do not always agree. Active and inactive are the calls of the source. The calls were made as follows: active = hit-call score of the fitted dose curve at least 0.9, where 1 is the maximum; inactive = score below 0.9.

How the values were obtained:
[1] = read-out: Vascular cell adhesion molecule 1 (VCAM1), VCAM1 (gene 7412); assay: BSK_LPS_VCAM1: BioMAP Diversity Plus: LPS Assay for Vascular cell adhesion molecule 1 (VCAM1) Biomarker Activity (AID 2283086); details: primary human HUVEC with PBMC; actives raise or lower the signal
Outline: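 Primary human vascular co-culture (umbilical vein endothelium plus PBMC) stimulated with LPS received chemical; 24 h later VCAM-1 was read by ELISA. Overt cytotoxicity was assessed by sulforhodamine B staining of parallel cultures at the same time point.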

[2] = read-out: CD38, CD38 (gene 952); assay: BSK_SAg_CD38: BioMAP Diversity Plus: SAg Assay for CD38 Biomarker Activity (AID 2283087); details: primary human HUVEC with PBMC; actives raise or lower the signal
Outline: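 Fluorescence ELISA of cell-surface CD38 served as the read-out, with either increase or decrease fitted against DMSO controls. Cells were a human umbilical vein endothelium plus PBMC co-culture under SEB/TSST-1 stimulation, measured 24 h after dosing.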

[3] = read-out: CD40, CD40 (gene 958); assay: BSK_SAg_CD40: BioMAP Diversity Plus: SAg Assay for CD40 Biomarker Activity (AID 2283088); details: primary human HUVEC with PBMC; actives raise or lower the signal
Outline: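 HUVEC plus PBMC co-culture, superantigen-activated, with CD40 read by ELISA 24 h after dosing. Curves fitted in both directions against DMSO. Overt cytotoxicity checked by parallel SRB total-protein staining.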

[4] = read-out: CD69, CD69 (gene 969); assay: BSK_SAg_CD69: BioMAP Diversity Plus: SAg Assay for CD69 Biomarker Activity (AID 2283089); details: primary human HUVEC with PBMC; actives raise or lower the signal;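 as to AC50: cell surface CD69 protein quantified by ELISA with fluorescence detection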
Outline: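 Primary human vascular co-culture (umbilical vein endothelium with peripheral blood mononuclear cells) exposed to test chemical for 24 h. CD69 levels quantified by fluorescence ELISA; DMSO served as negative control for bidirectional fitting.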

[5] = read-out: Monocyte Chemoattractant Protein-1 (MCP1), CCL2 (gene 6347); assay: BSK_SAg_MCP1: BioMAP Diversity Plus: SAg Assay for Monocyte Chemoattractant Protein-1 (MCP1) Biomarker Activity (AID 2283090); details: primary human HUVEC with PBMC; actives raise or lower the signal
Outline: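 MCP-1 levels in the endothelial–PBMC SAg co-culture were quantified by ELISA at 24 h post-dosing; both increases and decreases versus DMSO scored. Cytotoxicity monitored by SRB total protein in parallel cultures.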

[6] = read-out: E-selectin (Homo sapiens) (UniProt P16581); assay: BSK_SAg_Eselectin: BioMAP Diversity Plus: SAg Assay for Eselectin Biomarker Activity (AID 2283091); details: primary human HUVEC with PBMC; actives raise or lower the signal
Outline: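 Human umbilical vein endothelial cells co-cultured with peripheral blood mononuclear cells, SAg system. E-selectin is measured by ELISA 24 h after dosing and fitted bidirectionally against DMSO. Cytotoxicity is checked by SRB staining of parallel cultures.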

[7] = read-out: Monokine induced gamma interferon (MIG), CXCL9 (gene 4283); assay: BSK_SAg_MIG: BioMAP Diversity Plus: SAg Assay for Monokine induced gamma interferon (MIG) Biomarker Activity (AID 2283092); details: primary human HUVEC with PBMC; actives raise or lower the signal
Outline: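 Endothelial cells and PBMC were co-cultured, exposed to test chemicals, and sampled 24 h later. MIG was measured by ELISA, and responses were fitted in both directions relative to DMSO.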

[8] = BSK_SAg_PBMCCytotoxicity: PBMC Cytotoxicity Assessment in the BioMAP Diversity Plus: SAg Assay (AID 2283093); details: primary human HUVEC with PBMC;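 also: PBMC viability measured as Alamar Blue reduction fluorescence at 546/580 nm; fitted both ways against DMSO so a hit may be loss or gain of signal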;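 as to AC50: PBMC superantigen activated with SEB plus TSST-1 one hour after compound addition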
Outline: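 HUVEC/PBMC co-culture; PBMC exposed to chemical 1 h before SEB and TSST-1 activation (20 ng/mL each), incubated 90 h, then Alamar Blue 6 h, fluorescence 546/580 nm. Bidirectional fit versus DMSO baseline.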

[9] = read-out: Interleukin-8 (IL8), CXCL8 (gene 3576); assay: BSK_SAg_IL8: BioMAP Diversity Plus: SAg Assay for Interleukin-8 (IL8) Biomarker Activity (AID 2283094); details: primary human HUVEC with PBMC; actives raise or lower the signal
Outline: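 In this co-culture of human umbilical vein endothelium with peripheral blood mononuclear cells, IL-8 is assayed by ELISA at 24 h. DMSO serves as baseline for bidirectional curve fitting.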

[10] = BSK_SAg_Proliferation: Cell Proliferation Assessment in the BioMAP Diversity Plus: SAg Assay (AID 2283095); details: primary human HUVEC with PBMC;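 also: relative cell number as total protein by SRB absorbance in sub-confluent culture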
Outline: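 Readout is SRB-stained protein (560 nm) in a primary human HUVEC and PBMC co-culture; sub-confluent cultures are read at 96 h. Activity is fitted bidirectionally using DMSO as baseline.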

[11] = BSK_SAg_SRB: Viability Assessment in the BioMAP Diversity Plus: SAg Assay (AID 2283096); details: primary human HUVEC with PBMC;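 also: cells read one day after compound addition; hits may be either gain or loss of signal compared with DMSO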
Outline: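 Human umbilical vein endothelial cells co-cultured with PBMC, read 24 h after compound dosing. Total protein measured by sulforhodamine B staining (0.1% SRB after 10% TCA fixation, absorbance 560 nm); bidirectional fit versus DMSO baseline.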

Measured: AC50

E-selectin (Homo sapiens), sequence (P16581 whole entry, looked up): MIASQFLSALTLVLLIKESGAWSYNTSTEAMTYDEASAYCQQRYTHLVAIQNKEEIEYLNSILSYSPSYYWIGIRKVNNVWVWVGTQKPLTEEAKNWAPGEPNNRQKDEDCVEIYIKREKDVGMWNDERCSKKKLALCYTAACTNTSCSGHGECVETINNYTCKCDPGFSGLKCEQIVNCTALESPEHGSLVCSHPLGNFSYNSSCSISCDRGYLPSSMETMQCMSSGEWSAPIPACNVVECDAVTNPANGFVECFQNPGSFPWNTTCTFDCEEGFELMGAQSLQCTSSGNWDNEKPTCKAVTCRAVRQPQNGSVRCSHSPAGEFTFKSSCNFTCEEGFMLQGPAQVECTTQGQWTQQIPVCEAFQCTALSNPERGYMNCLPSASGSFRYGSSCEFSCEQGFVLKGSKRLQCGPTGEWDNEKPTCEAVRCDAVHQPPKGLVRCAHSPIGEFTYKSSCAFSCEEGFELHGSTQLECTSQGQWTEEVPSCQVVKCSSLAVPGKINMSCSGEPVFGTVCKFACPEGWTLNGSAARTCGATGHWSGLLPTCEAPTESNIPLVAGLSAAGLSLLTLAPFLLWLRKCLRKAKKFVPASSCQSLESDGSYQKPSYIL

CC[C@H]1OC(=O)[C@H](C)[C@@H](O[C@H]2C[C@@](C)(OC)[C@@H](O)[C@H](C)O2)[C@H](C)[C@@H](O[C@@H]2O[C@H](C)C[C@H](N(C)C)[C@H]2O)[C@](C)(O)C[C@@H](C)C(=O)[C@H](C)[C@@H](O)[C@]1(C)O
not listed: [11]
inactive: all other assays above

CC(C)CCCCCCCOC(=O)CCCCC(=O)OCCCCCCCC(C)C
inactive: all assays above

CC(C)CCO
inactive: all assays above

CCNc1ccccc1
not listed: [11]
inactive: all other assays above

CC(C)=CCC/C(C)=C/CO
inactive: all assays above

CC/C(=C\C(=N/O)C(N)=O)C(C)[N+](=O)[O-] (configuration not stated)
active: [10] 20 µM
not listed: [11]
inactive: all other assays above

CCCCCCCCCCCCCCCO
inactive: [7]
active: [1] 32.4 µM | [2] 32.6 µM | [3] 37.3 µM | [4] 31.7 µM | [5] 33.3 µM | [6] 33.5 µM | [8] 30.7 µM | [9] 28.6 µM | [10] 29.5 µM

Cc1ccc(C)c(O)c1
inactive: all assays above

Fc1ccccc1[C@@H](F)COC1CCC(Nc2ncnc3[nH]ncc23)CC1 (some centres not stated)
inactive: [1] | [6] | [7]
active: [2] 20 µM | [3] 16.3 µM | [4] 24.2 µM | [5] 31.6 µM | [8] 13.7 µM | [9] 20 µM | [10] 26.8 µM

CCCN(C1CCN(C(=O)C2CCNCC2)CC1)[C@@H]1CCc2ccc(OC)cc2C1
not listed: [11]
inactive: all other assays above

O=c1n(CC2CO2)c(=O)n(CC2CO2)c(=O)n1CC1CO1 (configuration not stated)
active: [1] 21.8 µM | [2] 18.5 µM | [3] 20 µM | [4] 20 µM | [5] 20 µM | [6] 10.7 µM | [9] 20 µM | [10] 10.6 µM
inactive: [7] | [8]

CC(O)CN(CCN(CC(C)O)CC(C)O)CC(C)O (configuration not stated)
inactive: all assays above

COc1ccc2sc(C(=O)Nc3nnn[nH]3)c(OC(C)C)c2c1
active: [1] 8.99 µM | [2] 16.2 µM | [3] 9.27 µM | [4] 19.9 µM | [5] 15.4 µM | [6] 30 µM | [7] 27.8 µM | [8] 10 µM | [9] 16.6 µM | [10] 11.9 µM | [11] 14.2 µM

CCOCCOCCOCCO
inactive: all assays above

Cn1c(=O)c2c(ncn2C)n(C)c1=O
not listed: [11]
inactive: all other assays above

C=CC(=C)CCC=C(C)C
not listed: [11]
inactive: all other assays above

O=C(CCCCCCCCc1cccnc1)N1CCC(C=C(c2ccccc2)c2ccccc2)CC1
active: [1] 15 µM | [2] 8.97 µM | [3] 8.35 µM | [4] 8.49 µM | [5] 7.42 µM | [6] 7.71 µM | [7] 8.63 µM | [8] 10.3 µM | [9] 6.46 µM | [10] 6.21 µM

Cn1cnc([N+](=O)[O-])c1Sc1ncnc2nc[nH]c12
inactive: [2] | [3] | [4] | [5] | [7] | [8] | [11]
active: [1] 25.3 µM and 6.4 µM and 13.7 µM | [2] 12.1 µM | [3] 13.3 µM and 8.21 µM | [5] 19.9 µM and 12.6 µM | [6] 6.91 µM and 12.6 µM and 16.9 µM | [8] 13.7 µM | [9] 12.9 µM and 12.6 µM and 9.23 µM | [10] 17.3 µM and 7.53 µM and 7.26 µM
